# A number with no mark means an inactive call. How the calls were made is not given here.
# Target: Pantothenate synthetase (Mycobacterium tuberculosis (strain ATCC 25618 / H37Rv)) (UniProt P9WIL5)
# Assay: Coupled enzyme confirmation of inhibitors against recombinant Mtb PanC (AID 375);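 further: 0% = full reaction with vehicle and 100% = no enzyme background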
# Settings: coupled enzyme assay; at 10 µM, stronger effect = higher value
# Pantothenate synthetase (Mycobacterium tuberculosis (strain ATCC 25618 / H37Rv)), sequence (P9WIL5 whole entry, looked up): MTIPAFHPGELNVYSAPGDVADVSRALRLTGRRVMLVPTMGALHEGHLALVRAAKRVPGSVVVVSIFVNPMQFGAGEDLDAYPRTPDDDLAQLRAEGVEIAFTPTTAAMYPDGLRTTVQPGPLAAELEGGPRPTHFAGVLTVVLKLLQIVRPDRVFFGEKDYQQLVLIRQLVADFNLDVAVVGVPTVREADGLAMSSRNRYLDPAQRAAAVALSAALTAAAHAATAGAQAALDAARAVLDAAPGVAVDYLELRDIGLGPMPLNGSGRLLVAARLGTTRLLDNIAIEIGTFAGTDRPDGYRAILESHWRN
row,Structure (SMILES),inhibition
1,CN1CCN(CCCNC(=O)Cn2ncc3c4ccccc4n(C)c3c2=O)CC1,0%
2,CCOC(=O)c1[nH]c(CSc2nnc(-c3ccc(OC)cc3)o2)c(C(=O)OCC)c1C,0%
3,CCOc1cc2oc(=O)c3c(c2cc1Cl)CCC3,0%
4,COc1ccc(C(c2sc3nc(C)nn3c2O)N2CCCCC2)cc1 (configuration not stated),0%
5,O=C1OC(N2CCN(c3ccccn3)CC2)c2ccccc21 (configuration not stated),0%
6,CCOCC(=O)Nc1ccc(S(=O)(=O)N2CCOCC2)cc1,0%
7,COc1cc2[nH]c(=O)n(CCCCCC(=O)NCCCN3CCCC3=O)c(=O)c2cc1OC,0%
8,CC(C)(C)n1ncc2c(=O)n(CC(=O)NCCc3ccccc3)cnc21,4%
9,CCOC(=O)c1cc2c(=O)n3ccccc3nc2n(CCCOC)c1=NC(=O)C(C)(C)C,4%
10,Cc1ccc(-n2nnnc2SCC(=O)Nc2c(C)n(C)n(-c3ccccc3)c2=O)cc1,0%
11,O=C(Nc1ccccc1C(=O)N1CCOCC1)C1COc2ccccc2O1 (configuration not stated),0%
12,CC(OC(=O)C1CC=CCC1C(N)=O)C(Cl)=C(Cl)Cl (configuration not stated),0%
13,Cc1csc(NC(=O)c2ccccc2C(=O)O)n1,5%
14,COc1cccc(C(=O)NCc2nnc(SCC(=O)Nc3nccs3)n2-c2ccccc2)c1,2%
15,COC(=O)c1ccccc1NS(=O)(=O)c1ccc(F)cc1,0%
16,CCCc1cn(S(=O)(=O)c2ccc(OC)cc2OC)nc1N,0%
17,CC1(C)CC(=O)C=C(NCCN2CCN(C(=O)Nc3ccccc3)CC2)C1,5%
